In all, about 340,000 compounds went through this assay and about 1,000 (0.29%) were called active. Cut-off read from the data, not from the text of the source: inconclusive = inhibition above about 29% without an active follow-up result; inactive = below that. Only a sample is shown. Entries with a potency or affinity are not part of this list.
Target: Genome polyprotein (Dengue virus type 2 (strain 16681-PDK53)) (UniProt P29991)
Test: flavivirus cap methylation enzyme inhibition – biochemical, confirmation dose response, primary screen (AID 588689)
Settings: Dengue-2 NS5 methyltransferase capping enzyme assay, at 25 µM, stronger effect = higher value
[1] = measured here: pilot screen replicate inhibition

Row | Compound | inhibition | inhibition [1] [%]
1 | CC(C)N1C(=O)CCN(C=O)c2ccccc21 | -9.31% (inactive) | –
2 | CCOC(=O)c1sc(N2C(=O)C(O)=C(C(=O)c3ccco3)C2c2cccc([N+](=O)[O-])c2)nc1C (stereo not given) | -0.32% (inactive) | –
3 | CCOc1ccc(C2C(C(=O)c3ccc(C)o3)=C(O)C(=O)N2c2nc(C)c(C(=O)OC)s2)cc1 (stereo not given) | 10.7% (inactive) | –
4 | COC(=O)c1sc(N2C(=O)C(O)=C(C(=O)c3ccc(C)o3)C2c2ccc(F)cc2)nc1C (stereo not given) | -6.35% (inactive) | –
5 | CCOC(=O)c1sc(N2C(=O)C(O)=C(C(=O)c3ccco3)C2c2ccco2)nc1C (stereo not given) | -2.93% (inactive) | –
6 | COc1ccc(CC(=O)Nc2sc3c(c2C(N)=O)CCCC3)cc1 | -5.87% (inactive) | –
7 | CCC(C)(C)NC(=O)Cn1c(-c2ccccc2)cc(C(C)=O)c1C | 1.78% (inactive) | –
8 | O=C(CCN1N=C(c2ccccc2)CCC1=O)NCC1CCCO1 (stereo not given) | 6.81% (inactive) | –
9 | Cc1nn(-c2ccc3ccccc3c2)c(=O)c2ccccc12 | -4.49% (inactive) | –
10 | CSc1nnc(-c2ccccc2N=Cc2c(C)[nH]n(-c3ccccc3)c2=O)c(=O)[nH]1 | 11.5% (inactive) | –
11 | Cc1ccc2nc(N3C(=O)C(O)=C(C(=O)c4ccco4)C3c3ccc(C)o3)sc2c1 (stereo not given) | -8.15% (inactive) | –
12 | Cc1ccc2nc(N3C(=O)C(O)=C(C(=O)c4ccc(C)o4)C3c3cccc(O)c3)sc2c1 (stereo not given) | 0.73% (inactive) | –
13 | Cc1cc(C)c2nc(N3C(=O)C(O)=C(C(=O)c4ccco4)C3c3ccco3)sc2c1 (stereo not given) | 1.47% (inactive) | –
14 | Cc1ccc2nc(N3C(=O)C(O)=C(C(=O)c4ccco4)C3c3ccc(O)cc3)sc2c1 (stereo not given) | 3.66% (inactive) | –
15 | Cc1nn(CCCC(=O)NCc2ccccc2)c(C)c1[N+](=O)[O-] | -1.91% (inactive) | –
16 | CCCn1c(N)c(N(CCOC)C(=O)c2ccc([N+](=O)[O-])c(C)c2)c(=O)[nH]c1=O | -3.56% (inactive) | –
17 | COc1ccc(S(=O)(=O)N2CCN(C(=O)Cc3cccs3)CC2)cc1 | -2.65% (inactive) | –
18 | CC(C)c1nc2ccc(NC(=O)C3CCCCC3)cc2[nH]1 | 4.05% (inactive) | –
19 | O=C(C1=C(O)C(=O)N(CCN2CCOCC2)C1c1ccco1)c1cc2ccccc2o1 (stereo not given) | -8.02% (inactive) | –
20 | CC(=C/c1ccccc1)/C=N/n1c(-c2ccco2)n[nH]c1=S | -1.88% (inactive) | 2.73
21 | CC(/C=N/n1c(-c2ccco2)n[nH]c1=S)=C\c1ccccc1 | 1.83% (inactive) | –
22 | Cc1ccc(C(=O)O)cc1NC(=O)c1ccc2c(c1)C(=O)N(c1ccc([N+](=O)[O-])cc1)C2=O | -4.57% (inactive) | –

Row | Compound | inhibition | inhibition [1] [%]
23 | O=C(Nc1ccccc1C(=O)O)c1ccc2c(c1)C(=O)N(c1cccc([N+](=O)[O-])c1)C2=O | 17.6% (inactive) | –
24 | Cc1cc(C(=O)CSc2nnc(N)s2)c(C)n1Cc1ccco1 | -12.5% (inactive) | –
25 | CCOc1ccc(N2C(=O)c3ccccc3C2=O)cc1 | 1.62% (inactive) | –
26 | CCc1ccc(N2C(=O)C(Cl)=C(N3CCCCCC3)C2=O)cc1 | -5.23% (inactive) | –
27 | COc1ccc(N2C(=O)C(Cl)=C(N3CCCC3)C2=O)cc1 | -10.6% (inactive) | –
28 | COc1ccc(OC)c(N2C(=O)C(Cl)=C(N3CCCCC3)C2=O)c1 | 0.68% (inactive) | –
29 | CCc1ccc(N2CCN(C(=O)N3CCOCC3)CC2)cc1 | -8.84% (inactive) | –
30 | COc1ccc(N2C(=O)C(Cl)=C(N3CCN(Cc4ccccc4)CC3)C2=O)cc1 | -1.61% (inactive) | –
31 | COc1ccccc1N1C(=O)C(Cl)=C(N2CCCC2)C1=O | -1.98% (inactive) | 0.315
32 | CCOc1ccc(N2C(=O)CC(N3CCOCC3)C2=O)cc1 (stereo not given) | -2.04% (inactive) | –
33 | COc1cccc(-c2nc3ccc(C(=O)N4CCCC(O)C4)cc3o2)c1 (stereo not given) | -1.93% (inactive) | –
34 | CSc1ccc(CN(C)C(=O)c2ccc(S(=O)(=O)Nc3c(C)n(C)n(-c4ccccc4)c3=O)cc2)cc1 | -9.48% (inactive) | –
35 | CCOC(=O)CSc1nnnn1-c1cc(OC)ccc1OC | -2.05% (inactive) | –
36 | C=CC[C@H](CC(=O)NCCO)C(=O)NCCOC(=O)[C@@H](CC=C)Cc1ccc(F)cc1 | -5.62% (inactive) | –
37 | CCCNC(=O)N1C2=NC(C(=O)OC)=C(C(=O)OC)[C@@H]3N(Cc4ccccc4)c4ccccc4[C@]23C[C@H]1CO | -2.73% (inactive) | –
38 | CCOC(=O)C1Nc2ccc(Br)cc2C2C=CCC12 (stereo not given) | 5.02% (inactive) | –
39 | O=C(O)C1Nc2ccc(Br)cc2C2C=CCC12 (stereo not given) | 55.7% (inactive) | –
40 | CC(=O)c1ccc2c(c1)C1C=CCC1C(c1ccncc1)N2 (stereo not given) | 50.2% (inactive) | –
41 | O=C(O)c1ccc2c(c1)C1C=CCC1C(c1ccncc1)N2 (stereo not given) | -11.1% (inactive) | –
42 | CCOC(=O)c1ccc2c(c1)C1C=CCC1C(C(=O)OCC)N2 (stereo not given) | 10.8% (inactive) | –
43 | CCOC(=O)C1Nc2ccc(C)cc2C2C=CCC12 (stereo not given) | 8.8% (inactive) | –
44 | CCCC1Nc2ccc(C(=O)O)cc2C2C=CCC12 (stereo not given) | 11.1% (inactive) | –

Row | Compound | inhibition | inhibition [1] [%]
45 | CC(C)CNC(=O)C1Nc2ccc(C(F)(F)F)cc2C2C=CCC12 (stereo not given) | 2.4% (inactive) | –
46 | CCN(CC)S(=O)(=O)c1ccc(N2CCOCC2)c(NC(=O)c2cc3ccccc3oc2=O)c1 | -2.2% (inactive) | –
47 | COC(CNC(=O)c1cnn2c(C)c(Cc3ccccc3)c(C)nc12)OC | -1.46% (inactive) | –
48 | Cc1cc(NC(=O)CSc2nc3cc(Cl)ccc3o2)no1 | 1.78% (inactive) | –
49 | COc1ccc(NC(=S)NN2C(C)CCCC2C)cc1 (stereo not given) | -6.57% (inactive) | –
50 | Cc1ccc(S(=O)(=O)N(C)CC(=O)N2CCCc3ccccc32)cc1 | 3.9% (inactive) | –
51 | Cc1ccc(S(=O)(=O)N2CCN(C(=O)CN3C(=O)c4ccccc4C3=O)CC2)c(C)c1 | -3.1% (inactive) | –
52 | Cc1ccc(S(=O)(=O)ON2C(=O)c3cccc4cccc(c34)C2=O)cc1 | 14.2% (inactive) | –
53 | Cc1cc(C)c(C)c(S(=O)(=O)ON2C(=O)c3ccccc3C2=O)c1C | -4.83% (inactive) | –
54 | COc1ccc(OC)c(S(=O)(=O)ON2C(=O)c3ccccc3C2=O)c1 | 12.6% (inactive) | –
55 | COC(=O)c1ccnc(SCC(=O)c2ccccc2)c1 | -7.25% (inactive) | –
56 | Cc1cc(C)c(N2C(=O)C3C4CC(=O)C(c5ccccc54)C3C2=O)c(C)c1 (stereo not given) | -3.14% (inactive) | –
57 | c1ccc(-c2nc3ccccc3c3nc4ccccc4n23)cc1 | 0.36% (inactive) | –
58 | On1c(-c2ccccc2)nc2ccccc21 | -0.77% (inactive) | –
59 | O=C(NCCN1CCOCC1)C1CC(=O)N(c2ccc(Cl)cc2)C1 (stereo not given) | -16.7% (inactive) | –
60 | S=C(NCc1ccco1)Nc1ccc(Br)cn1 | -6.51% (inactive) | –
61 | Cc1ccccc1S(=O)(=O)N(CC(O)CN1CCCCC1)c1ccccc1 (stereo not given) | -8.27% (inactive) | –
62 | COc1ccc(C(=Cc2cc(OC)c(OC)cc2[N+](=O)[O-])C(=O)O)cc1 | -1.59% (inactive) | –
63 | COc1cc(C(=O)N2CCN(c3ccccc3)CC2)c([N+](=O)[O-])cc1OC | -3.88% (inactive) | –
64 | CCOc1ccc(N2C(=O)/C(=C\c3ccccc3OC)S(=O)(=O)C2c2cccc([N+](=O)[O-])c2)cc1 (stereo not given) | -7.02% (inactive) | –
65 | CCOc1ccc(C(=O)Cc2cc(OC)c(OC)cc2[N+](=O)[O-])cc1 | -1.39% (inactive) | –
66 | CCOC(=O)C1CCCN(C(=O)c2cn(C)c(=O)c3cc(OC)c(OC)cc23)C1 (stereo not given) | -5.65% (inactive) | –

Row | Compound | inhibition | inhibition [1] [%]
67 | C#CCOCCOCCOCCNc1nc(N2CCOCC2)nc(N2CCN(C(=O)CCCCCCCCCCNC(=O)Cn3cc(CCCCCN)nn3)CC2)n1 | 9.92% (inactive) | –
68 | Cc1cc(Cl)ccc1OC(C)C(=O)N1CCCN(C(=O)C(C)Oc2ccc(Cl)cc2C)CC1 (stereo not given) | -1.34% (inactive) | –
69 | COc1ccc(C2(CNC(=O)CCC(=O)O)CCCC2)cc1OC | -1.37% (inactive) | -4.84
70 | O=Cc1ccc(-c2ccc(F)cc2)o1 | -6.55% (inactive) | –
71 | O=C(O)c1ccc(-c2cccc(Cl)c2)o1 | -4.79% (inactive) | –
72 | Cc1[nH][nH]c(=O)c1C(c1ccc(-c2ccc(Cl)c(Cl)c2)o1)c1c(C)[nH][nH]c1=O | 61.3% (inactive) | –
73 | Cc1[nH][nH]c(=O)c1C(c1ccc(-c2ccc(Cl)cc2)o1)c1c(C)[nH][nH]c1=O | 21% (inactive) | –
74 | CCC(OC(=O)c1nsc(Cl)c1Cl)C(=O)NCC1CCCO1 (stereo not given) | -4.98% (inactive) | –
75 | CCCc1cc(=O)oc2cc(C)cc(OC(C)C(=O)NCc3cccnc3)c12 (stereo not given) | -9.54% (inactive) | –
76 | NC(=O)Cn1c(O)c(N=NC(=O)CNC(=O)/C=C/c2ccccc2)c2ccccc21 | 3.88% (inactive) | –
77 | CC(C)CC(COCc1cccc(Cl)c1)N1CCN(C(=O)c2cccc(C(F)(F)F)c2)CCC1=O (stereo not given) | 0.79% (inactive) | –
78 | CCOc1ccccc1CN1CCNC(=O)C1CC(=O)NC1CCCCCC1 (stereo not given) | 7.85% (inactive) | –
79 | CC(C)CCn1c(SCC(=O)Nc2ccccc2C(F)(F)F)nc2nccnc2c1=O | -2.66% (inactive) | –
80 | CCOC(=O)C1CCN(S(=O)(=O)c2ccc(CNC(=O)c3ccccc3)s2)CC1 | -13.1% (inactive) | –
81 | COC(=O)Nc1ccc(S(=O)(=O)N2CCCC(C(=O)N3CC(C)OC(C)C3)C2)cc1 (stereo not given) | -5.54% (inactive) | –
82 | O=C(CSc1nnc2ccc(-c3ccccn3)nn12)Nc1ccc(F)cc1 | 2.75% (inactive) | –
83 | C[C@@H]1CN(C(=O)c2cc(COc3cccc(C(F)(F)F)c3)on2)C[C@H](C)O1 | -9.08% (inactive) | –
84 | COc1ccccc1C(=O)Nc1ccnn1C1CCN(Cc2cn(C)c3ccccc23)CC1 | -3.88% (inactive) | –
85 | C/C(CCC(=O)O)=N/Nc1ccc([N+](=O)[O-])cc1[N+](=O)[O-] | -3.25% (inactive) | –
86 | CCC(CC)=NNc1ccc([N+](=O)[O-])cc1[N+](=O)[O-] | -0.89% (inactive) | –
87 | Cc1ccc(CN2CCN(CC(=O)NC(C)CCc3ccccc3)C2=O)cc1 (stereo not given) | -4.17% (inactive) | –

Reference: PubChem BioAssay AID588689 (Southern Research Specialized Biocontainment Screening …, 2011)
